Compounds with a hit are over-represented: about 1.1% of the library has one in this group of screens.
HTR5A inv ag – inverse agonist of human HTR5A in OPRM1-OPRD1 counter-screen. P47898. HTR5A cell line, luminescence, inverse agonism. inhibition, % at 9.3 µM. hit rate 0.083% among 340,000; in the data active = inhibition mostly above about 23%, no sharp cut-off; inactive = mostly below about 18%;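 also: 0% = cells with DMSO and 100% = no-cell wells with DMSO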
Target sequence (P47898 whole entry, looked up): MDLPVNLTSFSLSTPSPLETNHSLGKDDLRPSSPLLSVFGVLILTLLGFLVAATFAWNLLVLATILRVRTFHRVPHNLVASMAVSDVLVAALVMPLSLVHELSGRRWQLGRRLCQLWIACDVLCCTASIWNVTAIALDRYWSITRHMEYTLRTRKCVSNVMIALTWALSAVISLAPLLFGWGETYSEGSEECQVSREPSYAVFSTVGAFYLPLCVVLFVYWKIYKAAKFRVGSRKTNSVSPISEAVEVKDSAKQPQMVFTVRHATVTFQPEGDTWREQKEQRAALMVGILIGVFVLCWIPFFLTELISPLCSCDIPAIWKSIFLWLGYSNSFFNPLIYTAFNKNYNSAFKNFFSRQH
MOR-DOR ag – OPRM1-OPRD1 heterodimerization agonism; P35372+P41143; cells, luminescence; hit rate 0.3% among 340,000; AID 504326; activation, % at 9.3 µM; in the data active = activation above about 18%;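 also: 0% = vehicle-treated cells and 100% = reference agonist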
MOR-DOR inv ag – inverse agonist of human OPRM1-OPRD1 heterodimerization. cell-based MOR-DOR heterodimer luminescence, inverse agonism. AID 504357. P35372+P41143. hit rate 0.21% among 340,000. inhibition, % at 9.3 µM; in the data active = inhibition above about 22%, passing the limit was not always enough;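 also: 0% = cells with DMSO and 100% = wells without cells with DMSO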
HTR5A ag ctr – HTR5A agonism, opioid heterodimer counter-screen; HTR5A agonist assay, luminescence, cell-based; activation, % at 9.3 µM; hit rate 0.61% among 340,000; in the data active = activation mostly above about 9.5%, no sharp cut-off; inactive = mostly below about 7.6%;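 also: 0% = cells with vehicle only and 100% = reference agonist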
The depositor's hits bear a star.

SMILES	HTR5A inv ag	MOR-DOR ag	MOR-DOR inv ag	HTR5A ag ctr
COC(=O)c1ccccc1NC(=O)Nc1cc(C(C)(C)C)on1	-4	-1	6	1
O=C(Nc1ccc(N2CCN(C(=O)c3ccco3)CC2)c(Cl)c1)c1cc2ccccc2o1	16	6	-38	14*
COCc1ccc(CN2CCCC(C(=O)Nc3ccc(-c4cccc(OC)c4)cc3)C2)o1 (centres undefined)	-13	4	-20	12*
Cc1cc(Cl)ccc1C(=O)C1CCCN(C(=O)c2cnsn2)C1 (centres undefined)	-23	1	-6	-4
CC[C@]1(C(=O)OC)[C@H]2C(=O)N(Cc3ccccc3)C(=O)[C@H]2[C@H]2CN=C(SCC3CC3)N21	-18	-2	9	5.3*
COc1ccccc1NC(=O)OC(C)c1ccc(Cl)cc1 (centres undefined)	-49	1	-5	17*
CCN1/C(=C/c2ccc3ccccc3[n+]2CC)C=Cc2ccccc21	43*	-6	32	-12
CC(C)c1cc(C(=O)NNC(=S)NCc2ccco2)c(O)c(C(C)C)c1	-26	15	-74	10*
Cc1cccc(C)c1NC(=O)C(=O)NCCc1c[nH]c2ccccc12	-12	-2	9	0
CC(C)NC(=S)N/N=C1\CCCc2ccccc21	-29	3	-14	11*
Cc1nc(NC(=O)C2CC2)sc1C(=O)Nc1ccccc1Cl	5	-1	3	-1
COCCN(C(=O)C1CC(=O)N(Cc2ccc(C)cc2)C1)c1c(N)n(CC(C)C)c(=O)[nH]c1=O (centres undefined)	1	-1	5	0
COc1ccc2[nH]c3c(=O)n(Cc4ccc(C(=O)N5CCCC5)cc4)c(=S)[nH]c3c2c1	-16	-1	5	1
CCOC(=O)C(C)CC(C)C(=O)N1CCOCCN(C(=O)C(C)CC(C)C(=O)OCC)CCOCC1 (centres undefined)	-24	0	-2	9.2*
O=C(COC(=O)c1cnccn1)N=c1sccn1Cc1ccccc1Cl	-2	-2	14	1
CCOC(=O)c1cc(-c2ccccc2)n(CCC(=O)NC(C)CC)c1C (centres undefined)	30	-1	5	11*
NNc1nc(-c2ccccc2)cc(-c2ccccc2)n1	43*	-11	52*	-16
N/C(=N\OC(=O)c1ccc(Cl)c(Cl)c1)c1ccccn1	-3	5	-25	14*
CCCCSCCCNC(=O)C1CCC(CNS(=O)(=O)c2ccccc2)CC1 (centres undefined)	-49	2	-11	12*
CCCNc1[nH]c(=O)n(C)c(=O)c1N=O	6	0	2	9.6*
COc1ccc2sc(-c3ccc(S(C)(=O)=O)cc3)c(C#CCO)c2c1	-30	6	-33	12
COc1ccc(C(=O)NCc2nnc(SCC(=O)N3CCCc4ccccc43)o2)cc1OC	-7	-1	7	-1
O=C(CCc1ccccc1)Nc1ccc(S(=O)(=O)NC2=NCCCCC2)cc1	5	-3	12	-5
COc1cccc(CN(C(=O)c2ccco2)C2CCS(=O)(=O)C2)c1 (centres undefined)	-36	-2	8	13*
COc1cccc(NC(=O)Nc2nc(-c3ccc(OC)c(OC)c3)cs2)c1	-68	29*	-154	25*
SMILES	HTR5A inv ag	MOR-DOR ag	MOR-DOR inv ag	HTR5A ag ctr
Cc1cccc(N(C(=O)C(F)(F)F)C(C(=O)NC2CCCCC2)c2cccs2)c1 (centres undefined)	9	9	-52	8
Cc1ccc(C(=O)Nc2ccc(N3CCN(C(=O)c4ccco4)CC3)cc2)c(Cl)c1	-4	2	-14	5
O=[N+]([O-])c1ccc(O)c(CN2CCCCCC2)c1	1	2	-9	0
CC1=Nc2cc(C(=O)NCCCN3CCOCC3)ccc2Sc2c(C)ccc(C)c21	-2	-2	9	10.0*
CCOc1ccc(NC(=O)c2[nH]c(C)c(C(C)=O)c2C)cc1	3	-2	9	-1
O=Nc1c2cc3ccccc3[nH]c-2c2ccccc12	-30	5	-26	8
Cc1cccc(C(=O)NC(=S)Nc2ccc(Cc3ccncc3)cc2)c1	-32	-1	8	12*
COC(=O)c1ccc2c(c1)N(Cc1ccccc1F)C(=O)c1ccccc1S2=O (centres undefined)	-4	-1	3	2
COc1ccc(NS(=O)(=O)c2cc(NC(=O)c3ccc(F)cc3)ccc2OC)cc1	-16	-1	6	5
COc1ccc2c(C#CCCO)c(-c3ccc(S(C)(=O)=O)cc3)sc2c1	-45	-1	4	13*
CC(C)CSc1nc2c(c(=O)[nH]c(=O)n2C)n1CC(O)COc1cccc2ccccc12 (centres undefined)	-29	6	-32	13*
COc1ccc(S(=O)(=O)N2CCOCC2)cc1C(=O)N(C)Cc1ccco1	11	-1	5	-4
Cc1cccc(Nc2nc(CC(=O)O)cs2)c1	5	0	1	11*
CCN(Cc1nc(-c2ccc(OC)c(OC)c2)no1)C(=O)c1ccoc1C	-15	0	-1	4
CC(C)N(C(=O)CSc1nc2ccccc2n1Cc1ccccc1)C(C)C	-23	-1	4	10.0*
CCN(CC)CCN(C(=O)c1ccc2c(c1)OCCO2)c1nc2ccc(C)cc2s1	0	1	-7	4
COc1ccc(NC(=O)c2cc(-c3cc(C)cc(C)c3O)n[nH]2)cc1Cl	-34	8	-42	11*
c1ccc(C(c2c[nH]c3ccccc23)c2c[nH]c3ccccc23)nc1	-76	2	-7	32*
COc1ccc2nc(C)cc(N/N=C/c3ccccc3)c2c1	-4	21*	-83	-2
Cc1[nH]c(=O)c(C#N)c(C)c1CCC(=O)Nc1cc(S(C)(=O)=O)ccc1Cl	-8	0	0	-1
CN(CC(=O)Nc1ccc(Cl)c(C(F)(F)F)c1)C(=O)COC(=O)C1CC2CCCC(C1)C2=O (centres undefined)	-11	0	0	3
O=Nc1c(O)c2ccccc2c2ccccc12	-10	18	-99	12*
COc1ccccc1C(=O)OCC(=O)NC(C)CCc1ccccc1 (centres undefined)	-46	-4	19	13*
COc1ccc(OC)c(S(=O)(=O)N(C)CC(=O)N2CCN(c3ccc(F)cc3)CC2)c1	6	0	-3	-2
Cc1ccc(Nc2nc(-c3ccc(S(=O)(=O)N4CCCC4)cc3)cs2)cc1C	3	2	-9	10*
SMILES	HTR5A inv ag	MOR-DOR ag	MOR-DOR inv ag	HTR5A ag ctr
COc1ccc(NC(=O)c2ccc(F)cc2)cc1S(=O)(=O)Nc1cc(C)ccc1Br	-9	5	-33	12*
CCCCNC(=O)C1CCC(CNS(=O)(=O)c2ccc(C)cc2)CC1 (centres undefined)	10	-1	8	2
CCN(CC)S(=O)(=O)c1ccc(OCC2CCCCO2)c([N+](=O)[O-])c1 (centres undefined)	-3	-1	6	0
CC[C@]1(C(=O)OC)[C@H]2C(=O)N(Cc3ccccc3)C(=O)[C@H]2[C@H]2CN=C(SCc3ccc(C)cc3)N21	14	-1	6	-4
CCn1cc([N+](=O)[O-])c(C(=O)N2CCN(C(=O)c3ccco3)CC2)n1	26	-1	5	14*
CN1CCN(C2=C(Cl)C(=O)c3ccccc3C2=O)CC1	14	28*	-136	-3
Cc1nc(SCC(=O)NNC(=O)c2ccc(F)cc2)c2ccccc2n1	-31	-2	8	13*

Screening data from PubChem BioAssay.
